Holding throughout (assay): DAPPL (digital affinity profiling via proximity ligation, sequencing); 10 mM Tris-HCl pH 7.5, 50 mM NaCl, 1 mM DTT, 4% glycerol, room temperature, 30 min; GST-TFs on glutathione beads, 16-mer random dsDNA library, 0.1% formaldehyde crosslink after washing; high values mean tight binding
Holding throughout (conditions): protein: recombinant; tags: N-terminal GST; dsDNA, one strand shown

For one experiment, the target named is T1, GABPA (Homo sapiens, UniProt Q06546 1-454).
T1 sequence: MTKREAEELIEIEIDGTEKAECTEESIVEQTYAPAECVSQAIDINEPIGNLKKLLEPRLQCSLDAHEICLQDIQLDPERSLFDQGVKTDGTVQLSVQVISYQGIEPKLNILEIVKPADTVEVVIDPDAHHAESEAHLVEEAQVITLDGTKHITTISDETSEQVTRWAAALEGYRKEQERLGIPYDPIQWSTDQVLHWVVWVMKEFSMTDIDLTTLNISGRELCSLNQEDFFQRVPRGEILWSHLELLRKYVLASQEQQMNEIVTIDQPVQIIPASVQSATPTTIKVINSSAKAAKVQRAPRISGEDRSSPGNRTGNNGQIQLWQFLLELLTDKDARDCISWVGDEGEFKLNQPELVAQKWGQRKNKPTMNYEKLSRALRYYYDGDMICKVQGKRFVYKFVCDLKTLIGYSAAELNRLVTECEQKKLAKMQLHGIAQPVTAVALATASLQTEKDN
The essentials:
(§1)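 Beads coated with glutathione captured GST-fused human transcription factors that had been expressed in yeast, and the factors were then given DNA barcodes and pooled with a tag-only sample. The pools were incubated with 200 nmole of a random double-stranded 16-mer DNA library in Tris/NaCl/DTT/glycerol buffer for 30 min at room temperature, washed, crosslinked with 0.1% formaldehyde and proximity-ligated with BsaI/T4 ligase at 37 °C for 1 h. PCR amplification and Illumina NextSeq500 sequencing came last. Binding signal is each hexamer's read frequency for a factor divided by its frequency for the tag-only sample.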

Another experiment concerns the target ELF1 (Homo sapiens, UniProt P32519 1-619). The essentials: as §1
The target in the next experiment is T2, EHF (Homo sapiens, UniProt Q9NZC4 1-300).
T2 sequence: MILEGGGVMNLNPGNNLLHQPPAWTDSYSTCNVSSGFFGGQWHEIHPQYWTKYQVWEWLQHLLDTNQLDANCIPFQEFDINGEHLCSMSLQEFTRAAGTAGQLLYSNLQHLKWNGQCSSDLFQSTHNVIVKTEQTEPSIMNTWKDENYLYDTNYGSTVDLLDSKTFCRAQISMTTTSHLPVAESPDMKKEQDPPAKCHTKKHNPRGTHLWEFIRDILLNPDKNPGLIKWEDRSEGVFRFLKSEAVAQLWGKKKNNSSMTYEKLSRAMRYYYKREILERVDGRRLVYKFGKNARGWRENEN
The gist of the method:
as §1

In a further experiment the target is SPI1 (Homo sapiens, UniProt P17947 1-270). The essentials:
as §1

The next experiment addresses SPIB (Homo sapiens, UniProt Q01892 1-262). The essentials:
as §1

In another experiment the target is ETV5 (Homo sapiens, UniProt P41161 1-510). The gist of the method:
as §1

A further experiment has as its target ELF4 (Homo sapiens, UniProt Q99607 1-663). The gist of the method: as §1
A further experiment concerns the target T3, ELK4 (Homo sapiens, UniProt P28324-2 1-405).
T3 sequence: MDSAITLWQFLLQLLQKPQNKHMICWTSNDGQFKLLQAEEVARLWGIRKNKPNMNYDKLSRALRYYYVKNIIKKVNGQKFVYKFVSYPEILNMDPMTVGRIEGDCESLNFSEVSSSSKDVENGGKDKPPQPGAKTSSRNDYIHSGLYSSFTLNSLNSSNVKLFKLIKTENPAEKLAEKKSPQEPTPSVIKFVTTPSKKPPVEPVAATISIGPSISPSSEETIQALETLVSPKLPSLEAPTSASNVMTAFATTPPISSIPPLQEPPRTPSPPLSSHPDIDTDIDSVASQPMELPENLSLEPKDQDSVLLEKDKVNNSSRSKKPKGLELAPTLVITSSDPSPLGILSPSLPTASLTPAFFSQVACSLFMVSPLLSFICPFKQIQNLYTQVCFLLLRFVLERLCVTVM
The gist of the method: as §1

Another experiment deals with T4, ETV2 (Homo sapiens, UniProt O00321 1-342).
T4 sequence: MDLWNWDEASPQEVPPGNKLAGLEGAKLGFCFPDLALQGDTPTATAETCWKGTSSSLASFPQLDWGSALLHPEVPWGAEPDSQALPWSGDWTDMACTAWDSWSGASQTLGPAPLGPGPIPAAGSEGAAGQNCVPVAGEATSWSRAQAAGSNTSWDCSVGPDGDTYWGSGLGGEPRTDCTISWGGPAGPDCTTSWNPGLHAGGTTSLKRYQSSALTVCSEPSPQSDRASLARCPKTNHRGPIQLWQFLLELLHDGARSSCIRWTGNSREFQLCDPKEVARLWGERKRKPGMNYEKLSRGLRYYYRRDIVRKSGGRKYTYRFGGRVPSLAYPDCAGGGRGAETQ
The gist of the method:
as §1

In a further experiment the target is ETV1 (Homo sapiens, UniProt P50549 1-477). The essentials:
as §1

Another experiment addresses T5, SPDEF (Homo sapiens, UniProt O95238 1-335).
T5 sequence: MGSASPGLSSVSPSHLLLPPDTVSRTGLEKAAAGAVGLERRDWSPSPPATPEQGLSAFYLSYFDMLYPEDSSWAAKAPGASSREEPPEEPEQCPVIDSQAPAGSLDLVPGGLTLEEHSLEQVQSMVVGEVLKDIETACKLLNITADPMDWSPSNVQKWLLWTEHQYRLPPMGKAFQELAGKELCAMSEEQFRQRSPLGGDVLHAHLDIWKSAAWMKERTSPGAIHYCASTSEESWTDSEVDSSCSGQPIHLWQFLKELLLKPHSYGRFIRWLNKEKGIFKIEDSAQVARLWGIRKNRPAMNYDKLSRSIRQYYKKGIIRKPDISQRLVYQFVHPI
The gist of the method: as §1

The next experiment addresses T6, ETV3 (Homo sapiens, UniProt P41162-2 1-143).
T6 sequence: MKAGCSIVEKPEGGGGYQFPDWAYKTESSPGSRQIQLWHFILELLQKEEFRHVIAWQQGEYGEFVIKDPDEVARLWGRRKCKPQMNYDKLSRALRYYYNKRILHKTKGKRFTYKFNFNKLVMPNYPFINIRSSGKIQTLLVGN
The essentials: as §1

The next experiment addresses ETV6 (Homo sapiens, UniProt P41212 1-452). The gist of the method:
as §1

Another experiment has as its target T7, ETV3L (Homo sapiens, UniProt Q6ZN32 1-361).
T7 sequence: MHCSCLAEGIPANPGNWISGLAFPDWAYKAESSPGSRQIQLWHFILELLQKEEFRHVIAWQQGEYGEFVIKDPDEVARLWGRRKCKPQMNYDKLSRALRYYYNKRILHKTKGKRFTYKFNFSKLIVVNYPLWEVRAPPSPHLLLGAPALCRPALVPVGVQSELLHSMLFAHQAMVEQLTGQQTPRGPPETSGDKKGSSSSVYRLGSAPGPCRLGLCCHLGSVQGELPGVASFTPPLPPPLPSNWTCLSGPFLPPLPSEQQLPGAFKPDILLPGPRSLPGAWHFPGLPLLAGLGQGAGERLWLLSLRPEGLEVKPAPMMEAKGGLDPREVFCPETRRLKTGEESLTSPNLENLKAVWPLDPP
The essentials:
as §1

The next experiment has as its target T8, ETS2 (Homo sapiens, UniProt P15036 1-469).
T8 sequence: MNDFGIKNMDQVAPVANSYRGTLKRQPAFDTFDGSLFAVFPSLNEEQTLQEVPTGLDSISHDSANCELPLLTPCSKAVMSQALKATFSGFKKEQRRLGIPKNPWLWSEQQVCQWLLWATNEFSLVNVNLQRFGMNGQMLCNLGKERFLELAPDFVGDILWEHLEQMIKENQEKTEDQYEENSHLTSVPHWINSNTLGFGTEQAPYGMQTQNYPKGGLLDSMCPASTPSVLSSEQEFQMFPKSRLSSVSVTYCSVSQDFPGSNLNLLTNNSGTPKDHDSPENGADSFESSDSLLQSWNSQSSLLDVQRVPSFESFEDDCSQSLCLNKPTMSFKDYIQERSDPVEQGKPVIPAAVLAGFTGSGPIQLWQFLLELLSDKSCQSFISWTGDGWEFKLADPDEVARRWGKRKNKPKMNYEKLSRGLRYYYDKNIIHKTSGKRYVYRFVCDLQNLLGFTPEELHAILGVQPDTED
The essentials:
as §1

The target in a further experiment is T9, ETV7 (Homo sapiens, UniProt Q9Y603 1-341).
T9 sequence: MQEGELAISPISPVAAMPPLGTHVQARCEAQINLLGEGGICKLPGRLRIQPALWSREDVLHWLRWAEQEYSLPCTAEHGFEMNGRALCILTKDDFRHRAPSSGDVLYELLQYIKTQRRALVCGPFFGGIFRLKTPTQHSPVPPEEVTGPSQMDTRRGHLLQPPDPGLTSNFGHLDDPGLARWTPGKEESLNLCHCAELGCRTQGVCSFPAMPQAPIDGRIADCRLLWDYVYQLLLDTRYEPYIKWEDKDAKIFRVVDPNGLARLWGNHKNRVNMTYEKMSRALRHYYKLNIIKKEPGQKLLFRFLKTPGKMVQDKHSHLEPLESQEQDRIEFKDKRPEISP
The gist of the method: as §1

Chain of ETV5 (P41161 whole entry): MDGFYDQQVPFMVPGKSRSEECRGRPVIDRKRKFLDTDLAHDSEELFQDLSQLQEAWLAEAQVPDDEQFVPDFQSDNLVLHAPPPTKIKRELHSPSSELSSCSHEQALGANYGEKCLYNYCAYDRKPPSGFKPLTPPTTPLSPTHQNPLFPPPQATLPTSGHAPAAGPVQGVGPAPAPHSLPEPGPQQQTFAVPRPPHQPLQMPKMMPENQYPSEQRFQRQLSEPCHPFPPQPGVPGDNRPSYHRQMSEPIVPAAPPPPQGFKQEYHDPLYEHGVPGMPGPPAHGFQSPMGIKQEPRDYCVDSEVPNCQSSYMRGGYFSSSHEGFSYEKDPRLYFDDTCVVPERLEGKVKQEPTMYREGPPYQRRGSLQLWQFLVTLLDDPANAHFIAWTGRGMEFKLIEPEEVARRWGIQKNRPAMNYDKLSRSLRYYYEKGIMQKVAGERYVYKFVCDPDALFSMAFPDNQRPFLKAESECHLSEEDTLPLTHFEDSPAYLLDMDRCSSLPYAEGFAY
Chain of ELF4 (Q99607 whole entry): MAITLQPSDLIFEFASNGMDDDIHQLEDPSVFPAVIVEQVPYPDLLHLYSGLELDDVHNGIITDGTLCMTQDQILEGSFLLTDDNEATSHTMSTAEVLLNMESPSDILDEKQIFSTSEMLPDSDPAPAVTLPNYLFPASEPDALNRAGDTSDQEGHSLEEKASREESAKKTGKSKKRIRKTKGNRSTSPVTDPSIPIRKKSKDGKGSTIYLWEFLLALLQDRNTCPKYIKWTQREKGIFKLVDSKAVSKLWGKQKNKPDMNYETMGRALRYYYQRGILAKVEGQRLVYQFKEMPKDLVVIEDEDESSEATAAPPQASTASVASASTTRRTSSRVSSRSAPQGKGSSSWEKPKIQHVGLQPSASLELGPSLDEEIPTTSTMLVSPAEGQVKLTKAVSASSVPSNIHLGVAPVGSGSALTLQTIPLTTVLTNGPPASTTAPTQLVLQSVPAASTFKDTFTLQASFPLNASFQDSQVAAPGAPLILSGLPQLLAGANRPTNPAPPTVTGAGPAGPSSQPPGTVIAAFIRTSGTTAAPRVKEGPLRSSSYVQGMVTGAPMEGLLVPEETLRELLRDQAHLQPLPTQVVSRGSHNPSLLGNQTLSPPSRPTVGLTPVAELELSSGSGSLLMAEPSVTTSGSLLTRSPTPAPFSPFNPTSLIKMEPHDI
Chain of ELF1 (P32519 whole entry): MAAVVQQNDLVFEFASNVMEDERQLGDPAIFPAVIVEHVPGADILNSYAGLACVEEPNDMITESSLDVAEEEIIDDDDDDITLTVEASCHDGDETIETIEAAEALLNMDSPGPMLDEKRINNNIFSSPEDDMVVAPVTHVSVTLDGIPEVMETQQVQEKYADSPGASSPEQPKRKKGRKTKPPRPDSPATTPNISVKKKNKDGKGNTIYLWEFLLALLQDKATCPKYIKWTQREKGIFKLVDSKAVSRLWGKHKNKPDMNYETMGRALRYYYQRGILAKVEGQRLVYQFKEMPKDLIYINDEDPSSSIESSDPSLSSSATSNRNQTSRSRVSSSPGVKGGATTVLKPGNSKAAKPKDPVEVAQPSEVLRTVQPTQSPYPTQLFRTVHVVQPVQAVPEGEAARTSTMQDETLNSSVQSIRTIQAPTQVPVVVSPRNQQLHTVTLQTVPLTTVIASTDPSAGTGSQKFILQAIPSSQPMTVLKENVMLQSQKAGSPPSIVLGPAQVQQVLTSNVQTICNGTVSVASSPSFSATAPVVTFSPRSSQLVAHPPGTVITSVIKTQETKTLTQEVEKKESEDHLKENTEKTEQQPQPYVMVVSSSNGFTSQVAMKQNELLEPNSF
Chain of SPIB (Q01892 whole entry): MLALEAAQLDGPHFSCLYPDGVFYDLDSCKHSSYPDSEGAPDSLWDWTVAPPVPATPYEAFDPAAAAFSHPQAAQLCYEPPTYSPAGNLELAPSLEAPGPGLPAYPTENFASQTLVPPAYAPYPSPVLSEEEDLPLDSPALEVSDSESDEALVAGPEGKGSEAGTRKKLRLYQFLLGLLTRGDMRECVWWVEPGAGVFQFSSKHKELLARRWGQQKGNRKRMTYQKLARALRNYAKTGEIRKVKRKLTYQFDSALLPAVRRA
Chain of ETV6 (P41212 whole entry): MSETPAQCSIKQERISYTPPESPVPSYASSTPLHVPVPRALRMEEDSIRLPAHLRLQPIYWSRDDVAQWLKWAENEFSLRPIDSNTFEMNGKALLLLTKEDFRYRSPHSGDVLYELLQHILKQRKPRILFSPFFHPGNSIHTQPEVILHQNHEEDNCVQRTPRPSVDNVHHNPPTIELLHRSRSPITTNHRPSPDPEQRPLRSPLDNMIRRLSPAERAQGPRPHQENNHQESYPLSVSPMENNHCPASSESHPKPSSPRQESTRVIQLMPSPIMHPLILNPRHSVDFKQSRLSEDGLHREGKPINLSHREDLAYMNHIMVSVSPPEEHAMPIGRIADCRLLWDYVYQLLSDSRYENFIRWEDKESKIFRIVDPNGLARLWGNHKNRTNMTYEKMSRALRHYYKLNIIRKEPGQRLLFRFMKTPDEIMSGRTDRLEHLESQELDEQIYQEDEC
Chain of ETV1 (P50549 whole entry): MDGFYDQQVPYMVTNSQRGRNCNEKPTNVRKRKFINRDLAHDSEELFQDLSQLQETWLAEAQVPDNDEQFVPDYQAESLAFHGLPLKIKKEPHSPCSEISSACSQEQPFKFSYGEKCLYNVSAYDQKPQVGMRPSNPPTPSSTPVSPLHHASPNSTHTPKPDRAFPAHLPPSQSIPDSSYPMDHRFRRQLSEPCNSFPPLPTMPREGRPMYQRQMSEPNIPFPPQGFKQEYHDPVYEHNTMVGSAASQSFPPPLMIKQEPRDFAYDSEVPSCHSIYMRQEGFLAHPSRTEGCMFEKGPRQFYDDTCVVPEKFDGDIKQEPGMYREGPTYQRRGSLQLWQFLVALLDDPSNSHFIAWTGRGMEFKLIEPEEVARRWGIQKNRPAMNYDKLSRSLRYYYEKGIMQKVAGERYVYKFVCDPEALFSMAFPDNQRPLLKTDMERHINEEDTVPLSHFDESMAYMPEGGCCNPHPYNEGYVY

Take ACGCGG: the binding signal in the experiment with GABPA was 1.01 fold enrichment (6-mer frequency, TF over GST control); with ELF1, 1.03 fold enrichment (6-mer frequency, TF over GST control); with EHF, 1.04 fold enrichment (6-mer frequency, TF over GST control); with SPI1, 1.02 fold enrichment (6-mer frequency, TF over GST control); with SPIB, 1.04 fold enrichment (6-mer frequency, TF over GST control); with ETV5 it was 1.02 fold enrichment (6-mer frequency, TF over GST control). Besides, the binding signal is 1 fold enrichment (6-mer frequency, TF over GST control) with ELF4; 1.03 fold enrichment (6-mer frequency, TF over GST control) in the experiment with ELK4; 1.18 fold enrichment (6-mer frequency, TF over GST control) in the experiment with ETV2; 1.02 fold enrichment (6-mer frequency, TF over GST control) in the experiment with ETV1; 1.08 fold enrichment (6-mer frequency, TF over GST control) with SPDEF; 1.02 fold enrichment (6-mer frequency, TF over GST control) with ETV3. Besides, the binding signal in the experiment with ETV6 was 1.07 fold enrichment (6-mer frequency, TF over GST control).
In the case of CCAAGC, the binding signal with GABPA is 1.06 fold enrichment (6-mer frequency, TF over GST control); with ELF1, 1.04 fold enrichment (6-mer frequency, TF over GST control); in the experiment with EHF, 1.02 fold enrichment (6-mer frequency, TF over GST control); with ETV5, 1.09 fold enrichment (6-mer frequency, TF over GST control); with ELF4 it was 1.07 fold enrichment (6-mer frequency, TF over GST control); in the experiment with ELK4 it was 1.03 fold enrichment (6-mer frequency, TF over GST control). Further, the binding signal in the experiment with ETV2 is 1.02 fold enrichment (6-mer frequency, TF over GST control); with ETV3L it was 1.01 fold enrichment (6-mer frequency, TF over GST control); in the experiment with ETS2, 1.03 fold enrichment (6-mer frequency, TF over GST control); with ETV7, 1.06 fold enrichment (6-mer frequency, TF over GST control); with ETV3 it was 1.03 fold enrichment (6-mer frequency, TF over GST control).

These data come from paper PMC7862700, “An all-to-all approach to the identification of sequence-specific readers for epigenetic DNA modifications on cytosine”.
